Sampled rows, rich in hits. Any-hit rate of the full collection: about 21%.
ClpP mod: qHTS Assay for Activators of ClpP; purified B. subtilis ClpP, FRET peptide cleavage, 20 min; hit rate 1.9% among 340,000; Potency, µM (doses to about 57.5 µM), for inactives: top-dose activity change, negative = active; ATP-dependent Clp protease proteolytic subunit (Bacillus subtilis (strain 168)), P80244; active = well fitted falling curve with a large enough effect; inconclusive = small, poorly fitted or top-dose-only effect; inactive = no such curve, though single readings can be large or run the other way; also: potency is read from the fitted curve at half-maximal effect; the source files actives as falling curves though it sought activators and does not explain the sign; nearly all actives have a fitted effect of over 65% in size
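Buffer: 100 mM Tris/HCl pH8, 100 mM KCl, 0.05% low protease BSA, 2.5% glycerol, 0.01% Tween-20. ClpP 10 microg/mL final; 20 min RT; delta FRET normalized to ADEP and DMSO controls.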
DT40 TDP1 CPT: qHTS for Inhibitors of human tyrosyl-DNA phosphodiesterase 1 (TDP1): qHTS in cells in presence of CPT; chicken DT40 Tdp1-/-;hTDP1 cells + 20 nM CPT, ATP luminescence, 48 h; hit rate 12% among 420,000; Potency, µM (highest dose often 46.2 µM), inactives show top-dose activity change, negative = growth inhibition, actives largely listed as inhibitors; also: potency is read from the fitted curve at half-maximal effect; % is scaled to controls: 0 for no effect and ±100 for the full control effect; nearly all actives have a fitted effect of over 55% in size
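Cell growth measured by CellTiter-Glo luminescence after a minimum 48 h, 37 C compound exposure with 20 nM CPT in Tdp1-knockout DT40 cells stably expressing hTDP1, seeded 400/well; qHTS titration format.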
D3 antag: qHTS of D3 Dopamine Receptor Antagonist: qHTS; hit rate 2.5% among 360,000; D3R cells, DiscoveRx beta-arrestin luminescence, antagonist mode; active compounds read low; max response, negative = inhibition, %; in the data active = max response below about -50%; inconclusive = no clear call, values can overlap the other calls; also: % is scaled to controls: 0 for no effect and ±100 for the full control effect
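Cells plated overnight at 1500 cells/well, then exposed to library compounds with dopamine controls for 90 minutes at 37 degrees C. DiscoveRx reagent added for 30–60 minutes at room temperature; luminescence read, quantitative HTS format.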
IL1B secr inh: qHTS for Inhibitors of Inflammasome Signaling: IL-1-beta AlphaLISA Primary Screen; THP-1 LPS/ATP IL-1B secretion, AlphaLISA, 16 h; active compounds read low; activity change, % at 57.5 µM; hit rate 4.7% among 360,000; in the data active = activity change below about -50%; inconclusive = mostly about -30% to -49%; also: % is scaled to controls: 0 for no effect and ±100 for the full control effect
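Secreted IL-1B measured by AlphaLISA bead assay after 16 h compound exposure of THP-1 cells; compounds (final up to 57.5 uM) added 1 h before LPS (250 ng/mL) and ATP (1.25 mM) stimulation; lower signal means less secretion.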
DRD3 agonist: qHTS of D3 Dopamine Receptor Agonist: qHTS; D(3) dopamine receptor (Homo sapiens), P35462; D3R DiscoveRx beta-arrestin cells, luminescence, 90 min; max activation, %; hit rate 0.58% among 410,000; in the data active = max activation above about 30%; also: 0% is about no effect
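Agonist mode: compounds and dopamine controls were applied to plated cells for 90 min at 37 degrees C after an overnight attachment at 1500 cells/well. Luminescent read-out followed 30 - 60 minutes at room temperature with DiscoveRx detection reagent.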
TDP1 cell noCPT: qHTS for Inhibitors of human tyrosyl-DNA phosphodiesterase 1 (TDP1): qHTS in cells in absence of CPT | DT40 Tdp1-/- hTDP1 cells, no CPT, ATP luminescence, 48 h | Potency, µM (doses to about 46.2 µM), for inactives: at the top dose activity change, negative = growth inhibition, most hits filed as inhibitors | AID 686978, 2013 | hit rate 15% among 420,000; also: potency is read from the fitted curve at half-maximal effect; % is scaled to controls: 0 for no effect and ±100 for the full control effect; nearly all actives have a fitted effect of over 55% in size
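A cellular qHTS used chicken DT40 cells lacking endogenous Tdp1 but carrying stably transfected human TDP1. Compounds were applied without camptothecin, and cell growth kinetics were judged by ATP-dependent luminescence after ≥48 hr.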
* hit, by the source's call; ? = inconclusive; · = no result shown; ! = a repeat was not active. Unless noted, calls follow the shape of the dose curve; as a rule, active = well fitted inhibition curve with a large enough effect; inconclusive = small, poorly fitted or top-dose-only effect; inactive = flat fitted curve, though single readings scatter.

SMILES | ClpP mod | DT40 TDP1 CPT | D3 antag | IL1B secr inh | DRD3 agonist | TDP1 cell noCPT
O=C(Cn1nnc2ccccc21)Nc1ccccc1[N+](=O)[O-] | · | 6.4% | ? | -79.0* | -7.3 | -49.6%
COc1ccccc1NC(=O)c1c(Nc2ccccc2C)sc(C(=O)Nc2cccc(Cl)c2)c1N | -2.9% | 20.6µM* | ? | ? | -2.8 | ?
CCCOc1ccc(Br)cc1CSC(=N)N | -0.6% | 6.51µM* | -0.6 | -85.6* | -5.3 | 2.06µM*
COc1cccc(Cn2cccc(NC(=O)Nc3ccc(C#N)cc3)c2=O)c1 | -15.2% | 18.4µM* | -6.3 | -3.7 | -5.3 | 8.2µM*
Cc1ccsc1C(=O)C1CCCN(Cc2cccn2-c2ccc(Cl)cn2)C1 (configuration not stated) | -2.9% | 23.1µM* | -66.6* | -76.4* | -11.8 | 25.9µM*
CCc1ccc(NC2=NCC(c3ccccc3)S2)cc1 (configuration not stated) | · | -24.1% | 9.9 | -6.3 | 11.0 | ?
CC(C)C(NC(=O)OC(C)(C)C)C(=O)NC(CCC(=O)OCc1ccccc1)C(N)=O (configuration not stated) | -0.7% | -6.2% | 2.3 | 21.3 | 0.3 | 0.9%
CCN(CC)c1ccc(-c2nnc(SCC(=O)Nc3ccccc3C#N)n2-c2ccccc2)cc1 | ? | 18.4µM* | 0.0 | -3.9 | 5.4 | 18.4µM*
COc1ccc(Br)cc1CNc1ccc2[nH]c(=O)[nH]c2c1 | · | -31.5% | 15.8 | -60.9* | 7.8 | -29.3%
C[C@@H]1CCCCO[C@H](CN(C)C(=O)Cc2ccccc2)[C@@H](C)CN([C@H](C)CO)C(=O)c2cc(NC(=O)Nc3ccccc3)ccc2O1 | -3.8% | -3.4% | 28.0 | 30.5 | 5.0 | 29.1µM*
CS(=O)(=O)N1CCc2cc(C(=O)Nc3ccc(Cl)cc3)ccc21 | · | -2.3% | ? | -12.2 | 93.7* | ?
COc1ccc(C2=NN3C(C2)c2ccccc2OC32C(=O)N(C)c3ccccc32)cc1 (configuration not stated) | -26.8% | ? | -4.4 | -4.9 | -2.8 | 20.6µM*
CC[C@]1(O)C[C@H]2CN(CCc3c([nH]c4ccccc34)[C@@](C(=O)OC)(c3cc4c(cc3OC)N(C=O)[C@H]3[C@@](O)(C(=O)OC)[C@H](OC(C)=O)[C@]5(CC)C=CCN6CC[C@]43[C@@H]65)C2)C1 | -1.3% | 0.237µM* | · | · | -2.9 | 0.237µM*!
CC(C(=O)NCCCn1ccnc1)(c1ccccc1)c1ccccc1 | 0.1% | 14.6µM* | 25.5 | -28.0 | 1.2 | 18.4µM*
Cc1ccc(OCC(=O)Nc2nc(-c3ccccn3)cs2)c(C)c1 | 0.5% | ? | 14.0 | 45.1 | 4.3 | ?
COc1ccc(/C=C/C(=O)Nc2cccc(S(=O)(=O)NC3=NCCCCC3)c2)c(OC)c1 | ? | 16.4µM* | 15.9 | -17.9 | 4.2 | 11.6µM*
CC1CN(C(=O)COC(=O)c2ccc3ncsc3c2)CC(C)O1 (configuration not stated) | · | -1.2% | -21.3 | -8.9 | -18.3 | 5.4%
COc1ccc(C(=O)OCC(=O)Nc2cc(S(=O)(=O)N3CCOCC3)ccc2N2CCCC2)cc1 | · | 3.0% | -4.1 | -63.8* | -2.7 | -18.1%
CCOC(=O)c1c(C)[nH]c(C)c1S(=O)(=O)NCC(=O)NCc1ccccc1C | -8.9% | -12.1% | · | · | -17.0 | -15.0%
O=C(CS(=O)(=O)c1cccc2nsnc12)NCc1ccccc1 | -5.7% | -10.7% | · | · | 1.0 | 4.0%
CC(=O)N1CCCC(C)(C(=O)Nc2ccc3nc(C)ccc3c2)C1 (configuration not stated) | -15.3% | -8.3% | -52.2* | 47.2 | 3.8 | -5.7%
CCN(Cc1cc(=O)n2cc(Cl)c(C)c(Cl)c2n1)Cc1nc2ccccc2c(=O)[nH]1 | · | -6.6% | 13.3 | 33.3 | 0.8 | 18.4µM*
Nc1c(C(=O)NCCc2ccccc2)nnn1CC(=O)Nc1ccc(Cl)cc1 | -15.5% | 4.4% | · | · | -10.9 | -6.6%
Cc1ccc(S(=O)(=O)N2CCOCC2)cc1C(=O)N1c2ccccc2Sc2ccccc21 | -0.9% | ? | -3.5 | -7.1 | 0.2 | 23.1µM*
CC(=O)c1ccc(NC(=S)Nc2cccc(Cl)c2C)cc1 | -1.0% | -7.0% | 21.7 | 0.4 | 0.5 | -29.9%
SMILES | ClpP mod | DT40 TDP1 CPT | D3 antag | IL1B secr inh | DRD3 agonist | TDP1 cell noCPT
C=CCOC(=O)C(C#N)c1nc2ccccc2nc1N1CCN(c2ccccc2OCC)CC1 (configuration not stated) | -1.6% | 1.1% | -11.9 | 16.3 | -10.8 | -4.6%
Cc1cccc(NC(=O)c2c(C)oc3ncnc(N4CCCCC4)c23)c1C | 3.2% | ? | · | · | -14.4 | ?
O=[N+]([O-])c1cc(-c2cnc3ccccc3n2)ccc1Cl | · | 7.6% | -10.4 | -10.2 | 2.3 | -9.1%
COc1ccc(Nc2c(-c3ccc(C)o3)nc3ccccn23)cc1 | 4.6% | ? | · | · | · | ?
Cc1ccccc1OCC(=O)Nc1ccc2nc(SCCOc3ccccc3)sc2c1 | -10.6% | -17.1% | · | · | -4.7 | -6.9%
CCOC(=O)C1=C(CSc2nc3c(cc2C#N)CN(C)CC3)OC(N)=C(C#N)C1c1ccccc1 (configuration not stated) | -17.1% | ? | -24.3 | 2.3 | -8.6 | 29.1µM*
COc1cccc(NC(=O)CCc2c(C)nc3c4cccnc4nn3c2C)c1 | 4.6% | ? | · | · | -14.4 | 18.4µM*
NCCCCCNC(=O)c1[nH]cnc1C(=O)N[C@@H](Cc1ccccc1)C(=O)OCc1ccccc1 | -1.0% | 6.3% | 9.1 | 23.0 | -9.6 | 8.7%
O=C(c1ccc2c(Cl)c3c(nc2c1)CCCC3)N1CCN(c2ccccc2)CC1 | -2.8% | 0.6% | · | · | 2.9 | -9.7%
